Here are results for ten compounds from article PMC11062922 (Nature Chemical Biology, 2023).

Like-named read-outs stand apart in the source and are kept apart here.

The subject of test [1] is AAK1. Also noted: species or system human, MV4-11 + K-562 + COLO205 + SK-N-BE2 + OVCAR-8. As to conditions: read-out: apparent Kd, n = 1.
Test [2] relates to GAK. Also noted: species or system human, MV4-11 + K-562 + COLO205 + SK-N-BE2 + OVCAR-8. As to conditions: read-out: apparent Kd, n = 1.
The subject of test [3] is GSK3A. Also noted: species or system human, MV4-11 + K-562 + COLO205 + SK-N-BE2 + OVCAR-8. Conditions: read-out: apparent Kd, compound concentrations: 100 nM and 1000 nM (sheet 'Samples'), n = 1.
The test system of test [4] is GSK3B. Also on record: species or system human, MV4-11 + K-562 + COLO205 + SK-N-BE2 + OVCAR-8. As to conditions: read-out: apparent Kd, compound concentrations: 100 nM and 1000 nM (sheet 'Samples'), n = 1.
The test system of test [5] is PRKAG1. Also on record: species or system human, MV4-11 + K-562 + COLO205 + SK-N-BE2 + OVCAR-8. As to conditions: read-out: apparent Kd, n = 1.
In test [6] the test system is BMP2K. Also on record: species or system human, MV4-11 + K-562 + COLO205 + SK-N-BE2 + OVCAR-8. Conditions: read-out: apparent Kd, n = 1.
In test [7] the test system is CLK4. Also on record: species or system human, MV4-11 + K-562 + COLO205 + SK-N-BE2 + OVCAR-8. As to conditions: read-out: apparent Kd, n = 1.
Test [8] deals with MELK. Also on record: species or system human, MV4-11 + K-562 + COLO205 + SK-N-BE2 + OVCAR-8. Conditions: read-out: apparent Kd; compound concentrations:100 nM and 1000 nM (sheet 'Samples'); n = 1.
For test [9], the system named is NUAK1. Also noted: species or system human, MV4-11 + K-562 + COLO205 + SK-N-BE2 + OVCAR-8. Conditions: read-out: apparent Kd; compound concentrations:100 nM and 1000 nM (sheet 'Samples'); n = 1.
In test [10] the target is Q6ZSR9 (human, UniProt Q6ZSR9). Also noted: species or system MV4-11 + K-562 + COLO205 + SK-N-BE2 + OVCAR-8. As to conditions: read-out: apparent Kd, n = 1.
Sequence of Q6ZSR9 (Q6ZSR9 whole entry, looked up): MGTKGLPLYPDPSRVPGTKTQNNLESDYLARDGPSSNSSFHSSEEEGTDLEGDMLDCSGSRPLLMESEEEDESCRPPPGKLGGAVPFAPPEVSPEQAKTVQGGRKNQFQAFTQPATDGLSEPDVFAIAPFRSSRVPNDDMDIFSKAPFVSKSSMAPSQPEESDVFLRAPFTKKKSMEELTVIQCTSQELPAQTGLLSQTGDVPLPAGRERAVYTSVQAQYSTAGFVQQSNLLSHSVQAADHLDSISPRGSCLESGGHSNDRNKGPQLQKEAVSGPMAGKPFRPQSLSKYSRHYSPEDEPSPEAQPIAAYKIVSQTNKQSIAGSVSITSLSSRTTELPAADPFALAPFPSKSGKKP
The test system of test [11] is CLK1. Also on record: species or system human, MV4-11 + K-562 + COLO205 + SK-N-BE2 + OVCAR-8. Conditions: read-out: apparent Kd, n = 1.
Test [12] concerns CSNK2A1;CSNK2A3. Also on record: species or system human, MV4-11 + K-562 + COLO205 + SK-N-BE2 + OVCAR-8. As to conditions: read-out: apparent Kd; compound concentrations:100 nM and 1000 nM (sheet 'Samples'); n = 1.
Test [13] concerns CSNK2A2. Also noted: species or system human, MV4-11 + K-562 + COLO205 + SK-N-BE2 + OVCAR-8. As to conditions: read-out: apparent Kd; compound concentrations:100 nM and 1000 nM (sheet 'Samples'); n = 1.
Test [14] concerns PKN1. Also noted: species or system human, MV4-11 + K-562 + COLO205 + SK-N-BE2 + OVCAR-8. As to conditions: read-out: apparent Kd, n = 1.
Test [15] deals with FLT4. Also noted: species or system human, MV4-11 + K-562 + COLO205 + SK-N-BE2 + OVCAR-8. As to conditions: read-out: apparent Kd; compound concentrations:100 nM and 1000 nM (sheet 'Samples'); n = 1.
Test [16] deals with PAK4. Also noted: species or system human, MV4-11 + K-562 + COLO205 + SK-N-BE2 + OVCAR-8. As to conditions: read-out: apparent Kd; compound concentrations:100 nM and 1000 nM (sheet 'Samples'); n = 1.
Test [17] deals with RET. Also noted: species or system human, MV4-11 + K-562 + COLO205 + SK-N-BE2 + OVCAR-8. Conditions: read-out: apparent Kd; compound concentrations:100 nM and 1000 nM (sheet 'Samples'); n = 1.
Test [18] has as its system SIK2. Also noted: species or system human, MV4-11 + K-562 + COLO205 + SK-N-BE2 + OVCAR-8. Conditions: read-out: apparent Kd; compound concentrations:100 nM and 1000 nM (sheet 'Samples'); n = 1.
[19] abbreviates: compound concentrations:100 nM and 1000 nM (sheet 'Samples').

Consider `COc1ccc(Nc2nccc(NCCNC(=O)Nc3cc(C)ccc3C)n2)cc1` [GSK1379899A], for which the potency estimated from few doses in [1] (compound concentrations: 100 nM and 1000 nM (sheet 'Samples'), CATDS: 4.14189738717365E-2) was 1930 nM; in [2] (compound concentrations: 100 nM and 1000 nM (sheet 'Samples'), CATDS: 4.9044286773088197E-2), 1220 nM; in test [3] (CATDS: 0.21656856359749399), 102 nM; in [4] (CATDS: 4.8399492982865999E-2) it was 1260 nM; in test [5] (compound concentrations: 100 nM and 1000 nM (sheet 'Samples'), CATDS: 5.18818459595803E-2) it was 1070 nM.
Take `Cc1cc(NC(=O)c2cccc(NC(=O)/C=C/CN(C)C)c2)ccc1Nc1nccc(-c2cccnc2)n1` [JNK-IN-7]: the potency estimated from few doses was 1000 nM in test [1] (setting [19]); 1330 nM in test [6] (setting [19]); 1630 nM in [7] (setting [19]); 2110 nM in test [8]; 688 nM in [9]; 883 nM in test [10] (setting [19]).
As for `CC(C)(CO)CNC(=O)c1ccc2c(c1)/C(=N/Nc1ccc(S(N)(=O)=O)cc1)C(=O)N2` [GW301784X], the potency estimated from few doses in test [1] (setting [19]) was 1820 nM; in test [6] (setting [19]), 1840 nM; in test [11] (setting [19]), 878 nM; in test [7] (setting [19]), 612 nM; in test [12], 120 nM; in test [13] it was 64.3 nM. Besides, the potency estimated from few doses in test [10] (setting [19]) is 1600 nM.
Take `Cl.Cl.NC[C@H](CC1CCCCC1)NC(=O)c1ccc(-c2ccnc3[nH]ccc23)s1.NC[C@H](CC1CCCCC1)NC(=O)c1ccc(-c2ccnc3[nH]ccc23)s1` [GSK1581428A]: the potency estimated from few doses in [1] (setting [19]) was 54.5 nM; in [14] (setting [19]), 538 nM; in [10] (setting [19]), 62.7 nM.
Take `Cn1cc(C2=C(c3c(S(C)=O)n(C)c4ccccc34)C(=O)NC2=O)c2ccccc21` (centres unmarked) [RO0317379-000]: the potency estimated from few doses is 217 nM in [1] (compound concentrations: 100 nM and 1000 nM (sheet 'Samples'), CATDS: 0.257155893587458); 1050 nM in test [6] (compound concentrations: 100 nM and 1000 nM (sheet 'Samples'), CATDS: 0.121414398934197); 142 nM in [10] (compound concentrations: 100 nM and 1000 nM (sheet 'Samples'), CATDS: 0.33733581248504402).
For the compound `O=C1N=C(N[C@@H](CO)Cc2ccccc2)S/C1=C\c1ccc2ncccc2c1` [RO4509200-000], the potency estimated from few doses is 551 nM in [1] (compound concentrations: 100 nM and 1000 nM (sheet 'Samples'), CATDS: 0.15010438596183701); 1460 nM in test [6] (compound concentrations: 100 nM and 1000 nM (sheet 'Samples'), CATDS: 0.102719601142922); 329 nM in test [11] (compound concentrations: 100 nM and 1000 nM (sheet 'Samples'), CATDS: 0.20013343303713499); 470 nM in [7] (compound concentrations: 100 nM and 1000 nM (sheet 'Samples'), CATDS: 0.162916549975684); 613 nM in test [10] (compound concentrations: 100 nM and 1000 nM (sheet 'Samples'), CATDS: 0.142532878113064).
As for `CN(C)C(=O)/C(C#N)=C/c1ccc(-c2nc3cnc4[nH]ccc4c3n2C2CCCCC2)o1` [FM-381], the potency estimated from few doses in test [1] (setting [19]) was 1820 nM; in test [6] (setting [19]), 1050 nM; in [9], 566 nM; in test [10] (setting [19]), 1760 nM.
For the compound `COc1cc[nH]c1/C=C1\C(=O)Nc2ccc(F)c(C#C[C@@H](O)[C@@H](N)[C@@H](C)O)c21` [RO0283120-000], the potency estimated from few doses in test [1] (setting [19]) was 171 nM; in [6] (setting [19]), 84.3 nM; in test [7] (setting [19]), 1360 nM; in test [12], 750 nM; in test [13], 497 nM; in [15] it was 1670 nM. Moreover, the potency estimated from few doses is 868 nM in test [2] (setting [19]); 679 nM in test [8]; 20.3 nM in [9]; 350 nM in [16]; 959 nM in test [14] (setting [19]); 821 nM in [5] (setting [19]). In addition, the results for the potency estimated from few doses in test [10] (setting [19]), in [17] and in test [18] were 208 nM, 117 nM and 878 nM, respectively.
On to `CNCC1CCn2c(c(C3=C(c4cn(C)c5ccccc45)C(=O)NC3=O)c3ccccc32)C1` (centres unmarked) [RO0318676-000], for which the potency estimated from few doses in [1] (compound concentrations: 100 nM and 1000 nM (sheet 'Samples'), CATDS: 2.7439250549300399E-2) is 1910 nM; in [2] (compound concentrations: 100 nM and 1000 nM (sheet 'Samples'), CATDS: 3.3618066019117501E-2), 961 nM; in test [3] (CATDS: 6.7317846208259105E-2) it was 171 nM; in [4] (CATDS: 7.2494529815898601E-2) it was 146 nM; in test [14] (compound concentrations: 100 nM and 1000 nM (sheet 'Samples'), CATDS: 2.8488431691069401E-2), 1650 nM; in [5] (compound concentrations: 100 nM and 1000 nM (sheet 'Samples'), CATDS: 3.0243229141785101E-2), 1340 nM. The potency estimated from few doses in test [10] (compound concentrations: 100 nM and 1000 nM (sheet 'Samples'), CATDS: 2.7484619244742201E-2) was 1890 nM.
As for `COc1cc[nH]c1/C=C1\C(=O)Nc2ccc(F)c(I)c21` [RO0281567-000], the potency estimated from few doses in test [1] (compound concentrations: 100 nM and 1000 nM (sheet 'Samples'), CATDS: 0.16412118246726901) was 568 nM; in [6] (compound concentrations: 100 nM and 1000 nM (sheet 'Samples'), CATDS: 0.232255536891084), 309 nM; in test [3] (CATDS: 0.11117571470946799) it was 1460 nM; in test [10] (compound concentrations: 100 nM and 1000 nM (sheet 'Samples'), CATDS: 0.16614751317759599), 555 nM.
